# Bioassay records deposited in PubChem by several laboratories.
# CYP2C19 act = human CYP2C19 activators, primary screen, biochemical, luminescence; Cytochrome P450 2C19 (Homo sapiens), P33261; recombinant CYP2C19, luciferin-H EGE luminescence; active compounds read high; 0 = fully inhibited enzyme, 1 = untreated enzyme; activation factor at 5 µM; 96,000 tested, under 10 active;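 active = activation factor of at least 2 at 5 µM in the primary screen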
# CYP2C19 inh = blockers of cytochrome P450 2C19 activity – biochemical, luminescence, ADME assay, primary screen. P33261. CYP2C19 Supersomes, luciferin-H EGE luminescence, 30 min. inhibition, % at 5 µM. hit rate 21% among 96,000. AID 778, 2007;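 active = CYP2C19 inhibition above a set limit at 5 µM in the primary screen, cut at about 50% in these data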
# CYP2C9 activ = human CYP2C9 activators, primary screen, biochemical, luminescence; recombinant CYP2C9, luciferin-H conversion; active compounds read high; factor 1 = untreated enzyme, 0 = blocked; activation factor at 5 µM; hit rate 1.4% among 96,000; Cytochrome P450 2C9 (Homo sapiens), P11712;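 active = activation factor of 2 or more for CYP2C9 at a 5 µM dose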
# CYP2C9 inh = blockers of cytochrome P450 2C9 activity – biochemical, luminescence, ADME assay, primary screen. P11712. CYP2C9 Supersomes, luciferin-H conversion. inhibition, % at 5 µM. hit rate 20% among 96,000. AID 777, 2007;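 active = blocking of liver enzyme CYP2C9 beyond about 50% at 5 µM, limit read from the data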
# Cav3 T inh = Cav3.2 calcium influx blockers – cell-based, Fluo-4 calcium fluorescence, FDSS, MLSMR library, primary screen | Voltage-dependent T-type calcium channel subunit alpha-1H (Homo sapiens), O95180 | Cav3.2-expressing cells; active compounds read low | B-score at 10 µM | hit rate 4% among 100,000 | AID 449739, 2010;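 active = single-dose well whose peak fluorescence ratio is a statistical outlier from its plate by either plate-standardised score or position-corrected B-score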
# Hits are given with their value; - = inactive; . = not tested or not shown. Hits are enriched below; roughly 27% of the tested compounds scored in any of these assays.
SMILES,CYP2C19 act,CYP2C19 inh,CYP2C9 activ,CYP2C9 inh,Cav3 T inh
CN(C)c1cccc2c(S(=O)(=O)Nc3ccccn3)cccc12,-,92,-,-,-
O=C(Nc1ccccc1)c1ccc(S(=O)(=O)N2CCOCC2)cc1,-,-,-,-,-
O=C(CCN1CCCCC1)c1ccc2c(c1)OCO2,-,-,-,-,-
c1ccc(N2CCN(c3nnnn3-c3ccccc3)CC2)cc1,-,100,-,93,-
Cc1ccc(S(=O)(=O)N(CC(=O)N2CCN(c3ccccc3F)CC2)C2CCCCC2)cc1,-,-,-,-,-4.75
CCCCCCNS(=O)(=O)c1ccc(Cl)s1,-,98,-,86,-6.4
CC(=O)Nc1ccc(OCC(O)CN2CCN(c3ccc(Cl)cc3)CC2)cc1 (stereo unspecified),.,.,.,.,-
CCOC(=O)CN1NC2(CCC(C)CC2)NC1=S (stereo unspecified),-,61,-,-,-
Cc1nn(CC(=O)NCc2cccnc2)c(=O)c2ccccc12,-,-,-,-,-
COC(=O)CN(c1nc(C)c(Br)c(OC)n1)S(=O)(=O)c1ccc(C)cc1,-,90,-,89,-5.5
O=S(=O)(/C=C/c1ccccc1)c1ccccc1,-,91,4.1,-,-
c1ccc(-n2nnnc2SCc2cccc(CSc3nnnn3-c3ccccc3)n2)cc1,.,.,.,.,-
Cc1nc(N)sc1-c1csc(Nc2ccccn2)n1,-,-,-,60.6,-
O=C(c1ccc(Cl)cc1)c1cnc(Nc2ccccc2Cl)s1,-,-,-,-,-
NCCc1nnc(SCc2ccccc2)o1,-,79,-,66,-
Cc1c(NC(=O)C(C)Sc2nc3ccccc3c(=O)n2CCO)c(=O)n(-c2ccccc2)n1C (stereo unspecified),-,-,-,57.7,-
Cc1ccc(/C=C/C(=O)Nc2ccc([N+](=O)[O-])cc2)o1,-,-,-,-,-
N#Cc1cc(C(=O)c2cc(Cl)ccc2O)cn(CC2CCCO2)c1=O (stereo unspecified),-,-,-,-,-
Fc1ccc(COc2ccc(Br)cc2CNCc2ccncc2)cc1,-,99,-,89,-
Fc1ccc(C2CC(c3ccc(F)cc3)n3ncnc3N2)cc1 (stereo unspecified),-,97,-,69,-
COc1ccccc1CNc1ccc(C(=O)O)cc1,-,-,-,-,-
CN(C)S(=O)(=O)N1CCN(CC(O)COc2ccc3cc(Br)ccc3c2)CC1 (stereo unspecified),-,-,-,58,-
CCOC(=O)N1CCN(C(=O)COc2ccc(S(=O)(=O)NC(C)C)cc2)CC1,-,-,-,-,-
CCc1cc2c(-c3ccccc3)cc(=O)oc2c(CN2CCOCC2)c1O,-,78,-,92,-8.7
CCOC(=O)CCSc1nc2c(c(C(F)(F)F)c1C#N)CCC2,-,78,-,67,-
SMILES,CYP2C19 act,CYP2C19 inh,CYP2C9 activ,CYP2C9 inh,Cav3 T inh
Cc1cccc(NCCC(=O)c2ccc(Br)cc2)c1,-,-,-,-,-
CC1CCCN(S(=O)(=O)c2cccc(-c3cn4cccnc4n3)c2)C1 (stereo unspecified),-,-,-,-,.
COc1ccc2c(c1)CC/C(=C\c1ccc(OC)c(Cn3nc(C)cc3C)c1)C2=O,-,87,-,-,-
CCOc1ccc(OCCN2C(=O)NC(Cc3c[nH]c4ccccc34)C2=O)cc1 (stereo unspecified),-,68,-,80,.
Cc1c(NC(=O)COC(=O)C(c2ccc(Cl)cc2)C(C)C)c(=O)n(-c2ccccc2)n1C (stereo unspecified),-,-,-,57.7,-
O=C(COC(=O)c1ccccc1OCc1ccc(Cl)cc1)NC1CC1,-,75,-,62,-
O=C(CSc1nc2ccccc2c(=O)n1CC1CCCO1)NCC1CCCO1 (stereo unspecified),-,-,-,-,-
CCOC(=O)c1c(C)nc2c(c1-c1cc(OC)ccc1OC)C(=O)c1ccccc1-2,-,-,-,-,-
Cc1cc(C)nc(NS(=O)(=O)c2ccc(Br)s2)c1,-,52,-,-,-
Clc1ccc2nc(N3CCCCC3)[nH]c2c1,-,-,-,-,-
CCOC(=O)c1[nH]c(C)c(CN(Cc2ccco2)C(=O)C(F)(F)F)c1C,-,-,-,-,-
CC(=O)Nc1ccc(NC2=CC(=O)CC(C)(C)C2)cc1,-,-,-,-,-
O=C(C1CCN(c2nnnn2-c2ccccc2)CC1)N1CCN(c2ccccc2)CC1,-,-,-,-,-
CSc1nsc(SC)c1NC(=O)Nc1ccccn1,-,-,-,-,-
COC(=O)c1cc(=O)n(CCc2ccccc2F)c(=Nc2ccc(F)c(Cl)c2)s1,-,-,-,-,-3.5
CCOC(=O)c1c(C)[nH]c(C(=O)CN2CCOCC2)c1C,-,-,-,-,-
CCN(C(=O)c1ccc(C(C)(C)C)cc1)c1nnc(Cn2nnc3ccccc32)s1,-,-,-,51.8,-8.04
COc1ccc(C2C(Oc3ccccc3)C(=O)N2c2ccc(C)c(C)c2)cc1OC (stereo unspecified),.,.,.,.,-
Cn1nnnc1SCC(=O)N1CCCc2ccccc21,.,.,.,.,-
CC(C)C1N(C(=O)CN2CCCC2)CCN1S(=O)(=O)c1ccccc1 (stereo unspecified),-,-,-,-,-
Cn1c(C(=O)OC(C(=O)NC2CCCCC2)c2cccnc2)cc2sccc21 (stereo unspecified),-,96,-,74,-
CC(C)(C)c1ccc(C(=O)CC(=O)c2cc(Cl)ccc2O)cc1,-,57,-,60,-
C=CCNc1nc(N(c2ccccc2)c2ccccc2)nc(-n2ccnc2)n1,-,-,-,-,-
O=C(CCC(=O)Nc1ccccc1)N/N=C/c1ccco1,.,.,.,.,-
CCOC(=O)C(Cc1c[nH]c2ccccc12)NC(=O)c1ccco1 (stereo unspecified),-,77.6,-,72.2,-
SMILES,CYP2C19 act,CYP2C19 inh,CYP2C9 activ,CYP2C9 inh,Cav3 T inh
CCOC(=O)C1=C(C)Nc2nnnn2C1c1ccccc1Cl (stereo unspecified),.,.,.,.,-
Cc1ccc(C(=O)c2coc3ccc(O)c(Cl)c23)cc1,-,54,-,-,-5.2
CCOC(=O)c1ccc(N2CSC3=C(C#N)C(c4ccc(OC)cc4OC)CC(=O)N3C2)cc1 (stereo unspecified),-,52,-,91,-
Cc1ccc(C(=O)COC(=O)CNC(=O)Cc2ccccc2)cc1[N+](=O)[O-],-,-,-,-,.
CC(C)(C)c1ccc(C(=O)CCCSC2=C(C#N)C(c3ccco3)C3=C(CCCC3=O)N2)cc1 (stereo unspecified),-,-,-,66.8,-4.31
O=C(C1CCN(S(=O)(=O)Cc2ccccc2)CC1)N1CCN(c2ncccn2)CC1,-,-,-,-,-
OCCNc1ncnc2c1c(-c1ccccc1)c(-c1ccccc1)n2Cc1ccco1,-,-,-,56,-5
N#CCCN1CCn2c1nc1ccccc12,-,-,-,-,-
N#C/C(C(N)=O)=c1/ccc2c(c1)N1C3=C(CCCC3)CC3CCCCC31N=2 (stereo unspecified),-,54,-,89,-
CCOc1ccc2nc(SCC(=O)N3CCN(C(=O)c4ccco4)CC3)sc2c1,-,-,-,53,.
